SMILES strings stand for the structures. The whole screen tested about 360,000 compounds, of which about 9,100 (2.5%) were called active. About 4% were inconclusive and are not listed. Only a selection was taken, and actives are over-represented in it overall. Unmarked numbers belong to inactive results. No stated cut-off is given here; in the data, active means max response below about -50%; inconclusive means no clear call, values can overlap the other calls; inactive means above that.
On the % scale 0 is the no-effect control and ±100 the full control effect.

Sequence of D(3) dopamine receptor (Homo sapiens) (P35462 whole entry, looked up): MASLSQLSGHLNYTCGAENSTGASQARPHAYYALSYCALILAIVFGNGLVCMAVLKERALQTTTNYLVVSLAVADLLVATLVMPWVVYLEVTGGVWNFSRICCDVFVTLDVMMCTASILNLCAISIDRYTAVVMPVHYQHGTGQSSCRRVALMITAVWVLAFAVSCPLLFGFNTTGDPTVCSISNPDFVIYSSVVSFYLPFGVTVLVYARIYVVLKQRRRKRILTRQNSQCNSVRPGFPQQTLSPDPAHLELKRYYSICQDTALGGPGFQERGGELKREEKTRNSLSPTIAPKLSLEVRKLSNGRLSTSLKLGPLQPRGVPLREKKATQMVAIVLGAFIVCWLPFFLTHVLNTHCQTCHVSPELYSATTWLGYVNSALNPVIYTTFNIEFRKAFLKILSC

In the assay the target is D(3) dopamine receptor (Homo sapiens) (UniProt P35462). Nature of the assay: qHTS of D3 Dopamine Receptor Antagonist: qHTS. The following applies: D3R cells, DiscoveRx beta-arrestin luminescence, antagonist mode; active compounds read low. From the text:
D3 DARs represent a very important target for the treatment of several neuropsychiatric disorders. Indeed, one of the most promising therapeutic applications for the D3 DAR is in the area of addiction and related disorders. […] These findings have been observed with a number of addictive substances including cocaine, amphetamine, nicotine, and alcohol. […] Antagonism of the D3 DAR may also be therapeutic in the treatment of schizophrenia or psychosis. […] Since the D3 DAR is expressed in areas of the CNS associated with the control of mood and emotion, it has been hypothesized that selective antagonism of the D3 DAR may be effective in treating psychosis without inducing the motor side effects typically seen with D2 DAR antagonists.
This part of the project aims to discover novel antagonist.
NIH Chemical Genomics Center [NCGC]
NIH Molecular Libraries Probe Centers Network [MLPCN]
Assay Submitter (PI): David Sibley, NINDS
Freshly passaged cells are plated in 1536 well white, solid bottom plates at a density of 1500 cells/well in 3microl of complete media. After an overnight incubation at 37 degrees C in 5% CO2, cells are loaded with 23nl of test compound from the compound library (as well as dopamine controls) using a 1536 pintool and incubated at 37 degrees C for 90 minutes. Two microliters of DiscoveRx reagent is then added to all cells, and they are incubated for an additional 30 - 60 minutes at room temperature. Following incubation, luminescence is measured on a ViewLux CCD-based luminometer reader using a 20 sec exposure time.
Regarding `CN(Cc1ccccc1)C(=O)CCC1CCN(C(=O)c2ccco2)CC1`, the max response, negative = inhibition was 13.8%.
The same measure for `O=[N+]([O-])/C=C/c1ccc2c(ccn2Cc2ccccc2)c1`: -54.4% (active); for `COC(=O)C[C@H]1C[C@@H]2c3cc(NC(=O)Nc4ccccc4)ccc3O[C@@H]2[C@@H](CO)O1`: 17.9%.
The same measure for `C[C@H]1Cn2cnc(C(=O)N[C@@H](Cc3c[nH]c4ccccc34)C(=O)OC(C)(C)C)c2C(=O)N1`: 5.11%.
With `CCCNC(=O)c1cc(C2CCCCN2S(=O)(=O)c2cn(C)cn2)on1` (stereo not drawn) the figure was 0.438%; with `CCOC(=O)C1CCCN(C(=O)c2cccc3ccccc23)CC1` (stereo not drawn), 15.1%; with `CN(O)C(=S)c1ccccc1`, -113% (active).
Turning to `O=C(Cc1ccc([N+](=O)[O-])cc1)NCCS(=O)(=O)N1CCN(c2ccccc2)CC1`, the max response, negative = inhibition was 3.87%.
The same measure for `CNc1cncc(-c2ccc(NS(C)(=O)=O)cc2)n1`: -5.71%.
The same measure for `CC(=O)Nc1ccc(C=Cc2ccc([N+](=O)[O-])cc2)cc1`: -0.898%; for `COc1ccc(OC)c(NC(=O)c2cc(-c3cc(F)ccc3OCC3CCCO3)n[nH]2)c1` (stereo not drawn): 8.86%; for `CC(=O)Nc1cccc(-c2cc3nc(NCc4cccnc4)n(C)c(=O)c3s2)c1`: 17.6%.
The same measure for `N#Cc1cccc(NC(=O)COC(=O)c2ccccc2C(=O)c2ccc(Cl)c([N+](=O)[O-])c2)c1`: -50.7% (active); for `CC(=O)Nc1cc(-c2ccccc2F)cn2c(-c3cccc(C(F)(F)F)c3)cnc12`: -2.07%.
As to `COc1ccc(CCNC(=O)c2cc3sccc3n2C)cc1OC`, the max response, negative = inhibition is -72% (active).
With `O=C(CN1CCN(S(=O)(=O)c2ccc(F)cc2)CC1)Nc1ccccc1F` the figure was 0%; with `CSc1ccc(CNC(=O)C2(C)CCCN2C)cc1` (stereo not drawn), 0%.
The same measure for `Cc1ccc(CNS(=O)(=O)CCNC(=O)c2ccccc2)cc1`: 18.2%.
With `COc1ccc(NC(=O)Nc2cccc3cccnc23)cc1` the figure was -66.6% (active).
For `COc1ccccc1-n1c(C)nc2cc(C(=O)NCc3ccc4c(c3)OCO4)ccc21`, the max response, negative = inhibition is -53.5% (active).
With `CN(CC(=O)NC(=O)Nc1ccccc1F)Cc1ccccc1` the figure was -19.2%; with `CC(=O)C[C@@H]1OC[C@H](CO)N1S(=O)(=O)c1ccc(C)cc1`, 6.66%; with `COc1ccc2c(-c3ccccc3)cc(SCC(=O)N(C)C3CCS(=O)(=O)C3)nc2c1` (stereo not drawn), 0.687%.
The same measure for `CCOc1ccccc1OCCCNCc1ccccc1`: -58.9% (active); for `CC(=O)Nc1cccc(NC(=O)c2ccc3c(c2)CCN3S(C)(=O)=O)c1`: -9.74%.
The same measure for `CC(C)NC(=O)C1(C)CCCCCN1C(=O)c1ccc(-c2ccccc2)cc1` (stereo not drawn): 15.2%; for `Cc1cc(C(=O)NC2CC(C)(C)Cc3c2cnn3-c2ccccc2)n[nH]1` (stereo not drawn): -0.849%; for `Nc1nc2cc(Cl)ccc2n1N`: 0%.
As for `CC1=C(C(=O)N(C)C)CC(CC(=O)NCCc2ccccn2)C(=O)N1CCC1=CCCCC1` (stereo not drawn), the max response, negative = inhibition was -22.1%.
With `Cn1cc(Cl)c(C(=O)NNC(=S)Nc2cccc(Cl)c2)n1` the figure was -24.3%.
Take `Cc1cc(OCCN2CCCC2)cc(C(C)C)c1`: the max response, negative = inhibition was -86% (active).
With `COc1ccc(NC(=O)CSc2nc(C)cs2)cc1` the figure was 5.34%.
Take `COCCN1C(=O)N[C@@H](CCc2ccccc2)[C@H](C(C)=O)[C@H]1C`: the max response, negative = inhibition was 2.91%.
The same measure for `COc1ccccc1NC(=S)N1CCN(C(c2ccccc2)c2ccccc2)CC1`: -5.17%; for `C=CS(=O)c1sc(Cl)c(N2CCOCC2)c1[N+](=O)[O-]` (stereo not drawn): -84.2% (active); for `COc1c(C)cc(C(O)c2ncc(-c3cccc(C(F)(F)F)c3)[nH]2)cc1C` (stereo not drawn): 0%.
The same measure for `c1ccc(C(c2ccccc2)N2CCN(Cc3nnnn3C3CCCCC3)CC2)cc1`: -13.5%; for `CCC(C)(C)n1nnnc1C(c1cccs1)N1CCN(c2nc3ccccc3s2)CC1` (stereo not drawn): -16.1%; for `CN(CC(=O)NC1CCN(Cc2ccccc2)CC1)S(=O)(=O)c1ccc(Cl)s1`: -58.6% (active).
The same measure for `Cc1cc(C)n(-c2c(F)c(F)c(COC(=O)c3ccccc3)c(F)c2F)n1`: -2%; for `Cc1ccc(S(=O)(=O)N2[C@@H](Cc3ccccc3)CO[C@H]2CC(=O)OCc2ccccc2)cc1`: -24.9%.
Turning to `C[C@@H]1CN([C@H](C)CO)C(=O)CCCn2cc(nn2)CO[C@H]1CN(C)S(C)(=O)=O`, the max response, negative = inhibition was 12.7%.
The same measure for `O=C(Nc1cc(S(=O)(=O)Nc2ccc(Cl)cc2)ccc1O)c1ccc(F)cc1F`: -59.6% (active).
With `O=C(NN=Cc1ccccc1)c1ccccc1` the figure was -25.4%.
The same measure for `CC(C)(C)OC(=O)N1CCN(C(=O)c2[nH]c(C(F)(F)F)nc2-c2ccccc2)CC1`: 11.8%; for `Cc1cc(C)n2c(Nc3c(C)cccc3C)c(CCc3ccccc3)nc2n1`: 18.8%; for `Cc1ccccc1S(=O)(=O)NC(=O)C1(C)CCN1C(=O)C1(c2ccc(Cl)cc2)CC1` (stereo not drawn): 4.07%.
`CCCc1ccc(OCC(O)CN2CCN(CCO)CC2)cc1` (stereo not drawn): the max response, negative = inhibition is 6.19%.
The same measure for `CCOC(=O)[C@]12CCC=C1N(Cc1ccccc1)C(=O)[C@H](CC(=O)N1CCCC1)C2`: -17.7%.
With `O=C(NCc1ccc2c(c1)OCO2)c1ccc(Cl)s1` the figure was -10.3%; with `Cc1c(NC(=O)c2coc(=O)c(Br)c2)c(=O)n(-c2ccccc2)n1C`, -83.3% (active); with `Cc1cc([N+](=O)[O-])c(NC2CCCCC2)c([N+](=O)[O-])c1`, -7.91%.
The same measure for `CC1(C)CC(=O)C=C(NCCCNC2CCCCC2)C1`: 1.63%.
In the case of `Nc1ncnc2c1ncn2[C@@H]1O[C@H](CNC(=O)[C@H](N)Cc2cccnc2)[C@@H](O)[C@H]1O`, the max response, negative = inhibition is 1.65%.
With `O=C(CSc1ccc(Cl)cc1)NC1CC1` the figure was 20.3%; with `CC(C)c1cccc(-c2csc(C(O)c3ccccc3)n2)c1` (stereo not drawn), -27.4%; with `CC(=O)Nc1cccc(-c2cc(NC(C)=O)c3ncc(-c4ccccc4)n3c2)c1`, 10.2%.
With `Cc1csc(=O)n1CCC(=O)OCC(=O)Nc1ccc(N2CCOCC2)cc1` the figure was -0.664%.
With `O=S1(=O)CC(N2CCN(CCO)CC2)CN1Cc1cn(Cc2cccc(Cl)c2)nn1` (stereo not drawn) the figure was -8.85%; with `CC(C)NC(=O)Nc1ccc2c(c1)C(=O)N([C@H](C)CO)C[C@H](C)[C@@H](CN(C)Cc1ccc(C(F)(F)F)cc1)OCCCC[C@@H](C)O2`, -28.7%; with `CCOC(=O)c1cc(NC(=O)c2cccnc2)ccn1`, -0.585%.
Turning to `C[C@H]1CN([C@@H](C)CO)C(=O)CCCn2cc(nn2)CO[C@@H]1CN(C)S(=O)(=O)c1ccccc1C#N`, the max response, negative = inhibition was -12.5%.
Consider `O=C(CC1NCCNC1=O)Nc1ccc(Oc2ccccc2)cc1` (stereo not drawn), for which the max response, negative = inhibition is 24.3%.
As for `COC(=O)[C@@]1(Cc2ccc(OC)cc2)[C@H]2c3cc(C(=O)N4CCCC4)n(Cc4ccc(OC(F)(F)F)cc4)c3C[C@H]2CN1C(=O)c1ccccc1`, the max response, negative = inhibition was 20.3%.
For the compound `COc1ccc(NC(=O)CCCC2CCCCC2)c(OC)c1`, the max response, negative = inhibition was 11.6%.
For the compound `COc1cccc(-c2cc3nc(NCc4ccccc4OC)n(C)c(=O)c3s2)c1`, the max response, negative = inhibition was 23.1%.
The same measure for `CC1CCC2(CC1)NC(=O)N(CC(=O)NCc1ccco1)C2=O` (stereo not drawn): -7.59%; for `N#CCCC(C#N)(c1cccnc1)N1CCOCC1` (stereo not drawn): -3.79%.
With `CC1(C(=O)Nc2ccc3c(c2)OCCO3)CN(S(C)(=O)=O)CC(=O)N1Cc1cccc(F)c1` (stereo not drawn), the max response, negative = inhibition is 3.16%.
With `Cc1ccc(NC(=O)N2CCSc3ccccc32)cc1` the figure was -50.5% (active); with `CCCCc1c(-c2ccc(Br)cc2)ncn1CCc1ccccc1OC`, 65.6%; with `COC(=O)[C@@]12C[C@@H](CC(=O)N3CCC(c4ccccc4)CC3)C(=O)N(Cc3ccccc3)C1=CCC(C)(C)C2`, 15.3%.
With `COc1ccccc1N1CCN(/N=C\C(Br)=C\c2ccccc2)CC1` the figure was -13.9%; with `O=S1(=O)CC(N2CCN(CCO)CC2)CN1C1CCCC1` (stereo not drawn), 8.42%.
The same measure for `Nc1ncnc2c1ncn2[C@@H]1O[C@H](C(=O)N2CCCN(Cc3ccccc3F)CC2)[C@@H](O)[C@H]1O`: 15%; for `Cc1ccc(-c2c[n+](CC(=O)Nc3ccccc3)c3n2CCC3)cc1`: -65.6% (active); for `C[C@@H]1CN([C@@H](C)CO)C(=O)c2c(c3ccccc3n2C)-c2ccccc2CO[C@H]1CN(C)C(=O)C1CC1`: 5.32%.
Regarding `CCN(CC)c1ccc(/C=N/NC(=O)c2cnccn2)c(O)c1`, the max response, negative = inhibition is -57.7% (active).
In the case of `Cc1cc(OCCCN2CCN(Cc3ccccc3)CC2)ccc1[N+](=O)[O-]`, the max response, negative = inhibition was -14.9%.
With `COc1ccc(/C=C(\NC(=O)c2ccccc2)C(=O)NCCN2CCOCC2)cc1OC` the figure was -3.81%; with `c1ccc2c(c1)CSc1sccc1C2=C1CCNCC1`, -65.7% (active); with `Cc1cc(=O)oc2cc(NC(=O)C(C)Oc3ccccc3)ccc12` (stereo not drawn), 18.8%.
With `CCN1CCN(C(=O)c2cc3cc4ccc(OC)cc4nc3s2)CC1` the figure was -89.5% (active); with `Cc1ccc(-c2ccc(/C=C(\C#N)C(N)=S)o2)c([N+](=O)[O-])c1`, -5.05%.
For the compound `O=C(Nc1ccc(Cl)cc1)c1csc([C@H]2C[C@H](O)[C@@H](CO)O2)n1`, the max response, negative = inhibition was 0%.
With `COc1ccc([C@H]2N[C@]3(CCCN(Cc4ccco4)C3=O)[C@H]3C(=O)N(C)C(=O)[C@@H]23)cc1` the figure was -22%; with `CN1CCN(c2ccc([N+](=O)[O-])c(Sc3nc4ccccc4[nH]3)c2)CC1`, -91.8% (active); with `CC1(C(=O)NS(=O)(=O)c2ccc(C#N)cc2)CCN1C(=O)CC1CCCC1` (stereo not drawn), -19%.
